{"source": "PubChem BioAssay (NCATS)", "note": "Records with an inconclusive call do not appear. Entries that show only a call come without a potency. The source made the active and inactive calls. Calls follow the shape of the dose curve; as a rule, active = well fitted inhibition curve with a large enough effect; inconclusive = small, poorly fitted or top-dose-only effect; inactive = flat fitted curve, though single readings scatter. Potency is read from the fitted curve at half-maximal effect.", "data": [{"molecular_target": "Ubiquitin carboxyl-terminal hydrolase 1 (Homo sapiens) (UniProt O94782)", "sequence (O94782 whole entry, looked up)": "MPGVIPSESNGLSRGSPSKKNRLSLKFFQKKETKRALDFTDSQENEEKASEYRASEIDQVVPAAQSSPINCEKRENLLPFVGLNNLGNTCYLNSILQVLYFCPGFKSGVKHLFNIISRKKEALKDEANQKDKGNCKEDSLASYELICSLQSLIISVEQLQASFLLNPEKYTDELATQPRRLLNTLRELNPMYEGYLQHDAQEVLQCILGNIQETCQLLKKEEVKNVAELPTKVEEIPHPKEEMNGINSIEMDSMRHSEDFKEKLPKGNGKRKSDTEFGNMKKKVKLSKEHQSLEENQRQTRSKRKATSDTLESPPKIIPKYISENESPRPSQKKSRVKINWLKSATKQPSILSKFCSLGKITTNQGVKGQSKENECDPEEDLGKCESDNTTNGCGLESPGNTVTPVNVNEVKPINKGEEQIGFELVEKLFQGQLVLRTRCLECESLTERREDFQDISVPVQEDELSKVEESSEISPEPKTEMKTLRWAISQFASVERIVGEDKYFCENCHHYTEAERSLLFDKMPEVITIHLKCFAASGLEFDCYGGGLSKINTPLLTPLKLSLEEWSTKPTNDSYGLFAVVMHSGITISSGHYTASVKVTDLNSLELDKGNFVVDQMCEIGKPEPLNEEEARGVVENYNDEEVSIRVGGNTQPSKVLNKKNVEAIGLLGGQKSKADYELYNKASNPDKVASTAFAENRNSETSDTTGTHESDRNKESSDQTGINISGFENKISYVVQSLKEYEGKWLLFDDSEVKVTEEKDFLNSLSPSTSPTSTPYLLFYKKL", "test": "Inhibitors of USP1/UAF1: Pilot qHTS (AID 504865); also: nearly all actives have a fitted effect of over 35% in size", "conditions": "purified USP1/UAF1, Ub-rhodamine cleavage fluorescence; series mostly up to 114 µM", "in_short": "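In 50mM HEPES pH 7.8 containing 0.5mM EDTA, 1mM TCEP, 0.1 mg/ml BSA and 0.01% Tween-20, 1nM USP1/UAF1 is exposed to compound for 15 min, then Ub-Rho (150nM final) is added and fluorescence is read over time.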", "values": [{"smiles": "C1CNCCN1", "Potency": "inactive"}, {"smiles": "COC1C(OC(=O)/C=C/C=C/C=C/C=C/C(=O)O)CCC2(CO2)C1C1(C)OC1CC=C(C)C", "note": "(stereo not drawn)", "Potency": "inactive"}, {"smiles": "COc1cc(C[C@H]2C(=O)OC[C@@H]2Cc2ccc(OC)c(OC)c2)ccc1O", "Potency": "inactive"}, {"smiles": "O=C(O)CC(O)(CC(=O)O)C(=O)O", "Potency": "inactive"}, {"smiles": "CN(C)CCCn1cc(C2=C(c3c[nH]c4ccccc34)C(=O)NC2=O)c2ccccc21", "Potency": "50.1 µM (active)"}, {"smiles": "NCCCC(=O)O", "Potency": "inactive"}, {"smiles": "CN[C@H]1CC[C@@H](c2ccc(Cl)c(Cl)c2)c2ccccc21", "Potency": "inactive"}, {"smiles": "CCCOc1ccc2nc(NC(=O)OC)sc2c1", "Potency": "inactive"}]}]}
